# Results reported in PubChem BioAssay (NCI).
# “And” between values parts separate entries of the source, which are not always exact repeats. Equal entries are not always repeated. The panel holds about 83,000 compounds, 20% with a hit somewhere; the sample as a whole holds those more often.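 48-hour exposure, single concentration, 96-well plates; percent growth endpoint where 0 means no net growth. Active: below 10.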 The source made the active and inactive calls.
# What was measured:
# Assay in all cases: NCI-60 one-dose screen, 48 h (100 = growth as untreated, 0 = no growth, -100 = all killed)
# DU-145 prostate = tested on: DU-145 prostate
# K-562 leukemia = tested on: K-562 leukemia
# MALME-3M melanoma = tested on: MALME-3M melanoma
# MDA-MB-231 breast = tested on: MDA-MB-231 breast
# RXF 393 renal = tested on: RXF 393 renal
# SF-268 CNS = tested on: SF-268 CNS
# SF-295 CNS = tested on: SF-295 CNS
# SF-539 CNS = tested on: SF-539 CNS
# UACC-257 melanoma = tested on: UACC-257 melanoma
# M14 melanoma = tested on: M14 melanoma
# HCT-15 colon = tested on: HCT-15 colon
# HT29 colon = tested on: HT29 colon
# SNB-75 CNS = tested on: SNB-75 CNS
# SNB-19 CNS = tested on: SNB-19 CNS
# U251 CNS = tested on: U251 CNS
# PC-3 prostate = tested on: PC-3 prostate
# SK-MEL-5 melanoma = tested on: SK-MEL-5 melanoma
# UACC-62 melanoma = tested on: UACC-62 melanoma
# LOX IMVI melanoma = tested on: LOX IMVI melanoma
# SK-MEL-28 melanoma = tested on: SK-MEL-28 melanoma
structure (smiles),measurement,setting,value
ClCCn1c(CCl)nc2ccc(Cl)cc21,growth,DU-145 prostate; 10 µM,-59.3% (active)
same,growth,K-562 leukemia; 10 µM,-23.7% (active)
same,growth,MALME-3M melanoma; 10 µM,-64.3% (active)
same,growth,MDA-MB-231 breast; 10 µM,-61.7% (active)
same,growth,RXF 393 renal; 10 µM,-73.9% (active)
same,growth,SF-268 CNS; 10 µM,-69.2% (active)
same,growth,SF-295 CNS; 10 µM,25.3% (inactive)
same,growth,SF-539 CNS; 10 µM,-43.9% (active)
same,growth,UACC-257 melanoma; 10 µM,70.3% (inactive)
same,growth,M14 melanoma; 10 µM unless noted,-83.3% (active)
same,growth,HCT-15 colon; 10 µM,-31.5% (active)
same,growth,HT29 colon; 10 µM,-59.8% (active)
same,growth,SNB-75 CNS; 10 µM,20.7% (inactive)
same,growth,SNB-19 CNS; 10 µM,47.9% (inactive)
same,growth,U251 CNS; 10 µM,-67.2% (active)
same,growth,PC-3 prostate; 10 µM,-63.9% (active)
same,growth,SK-MEL-5 melanoma; 10 µM,-94.9% (active)
same,growth,UACC-62 melanoma; 10 µM,-79.6% (active)
same,growth,LOX IMVI melanoma; 10 µM,2.97% (active)
same,growth,SK-MEL-28 melanoma; 10 µM,42.8% (inactive)
CC(=O)O[C@H]1C(=O)[C@@]2(C)[C@H]([C@H](OC(=O)c3ccccc3)[C@]3(O)C[C@H](OC(=O)[C@H](O)[C@@H](NC(=O)c4ccccc4)c4ccccc4)C(C)=C1C3(C)C)[C@]1(OC(C)=O)CO[C@@H]1C[C@@H]2O,growth,DU-145 prostate; 0.01 µM,-35.7% (active)
same,growth,DU-145 prostate; 2.5 µM,-5.74% (active)
same,growth,DU-145 prostate; 5 µM,-7.54% (active)
same,growth,DU-145 prostate; 10 µM,-49.5% (active) and -4.6% (active)
same,growth,K-562 leukemia; 0.01 µM,10.7% (inactive)
same,growth,K-562 leukemia; 2.5 µM,5.83% (active)
same,growth,K-562 leukemia; 5 µM,6.14% (active)
same,growth,K-562 leukemia; 10 µM,-6.92% (active) and 5.96% (active)
same,growth,MALME-3M melanoma; 0.01 µM,52.3% (inactive)
same,growth,MALME-3M melanoma; 2.5 µM,51.7% (inactive)
same,growth,MALME-3M melanoma; 5 µM,61.6% (inactive)
same,growth,MALME-3M melanoma; 10 µM,52.5% (inactive) and 62.6% (inactive)
same,growth,MDA-MB-231 breast; 0.01 µM,49.4% (inactive)
same,growth,MDA-MB-231 breast; 2.5 µM,-6.11% (active)
same,growth,MDA-MB-231 breast; 5 µM,2.87% (active)
same,growth,MDA-MB-231 breast; 10 µM,29.1% (inactive) and 5.06% (active)
same,growth,RXF 393 renal; 0.01 µM,1.22% (active)
same,growth,RXF 393 renal; 2.5 µM,-29.4% (active)
same,growth,RXF 393 renal; 5 µM,-25.8% (active)
same,growth,RXF 393 renal; 10 µM,28.9% (inactive) and -25.2% (active)
same,growth,SF-268 CNS; 0.01 µM,42.1% (inactive)
same,growth,SF-268 CNS; 2.5 µM,27.2% (inactive)
same,growth,SF-268 CNS; 5 µM,29.5% (inactive)
same,growth,SF-268 CNS; 10 µM,37.1% (inactive) and 36.3% (inactive)
same,growth,SF-295 CNS; 0.01 µM,55.9% (inactive)
same,growth,SF-295 CNS; 2.5 µM,2.61% (active)
same,growth,SF-295 CNS; 5 µM,3.25% (active)
same,growth,SF-295 CNS; 10 µM,9.92% (active) and 1.83% (active)
same,growth,SF-539 CNS; 0.01 µM,-15.1% (active)
same,growth,SF-539 CNS; 2.5 µM,-28.7% (active)
same,growth,SF-539 CNS; 5 µM,-33.8% (active)
same,growth,SF-539 CNS; 10 µM,-14.3% (active) and -16.1% (active)
same,growth,UACC-257 melanoma; 0.01 µM,14.6% (inactive)
same,growth,UACC-257 melanoma; 2.5 µM,48.7% (inactive)
same,growth,UACC-257 melanoma; 5 µM,59.6% (inactive)
same,growth,UACC-257 melanoma; 10 µM,26.9% (inactive) and 65% (inactive)
same,growth,M14 melanoma; 2.5 µM,-1.65% (active)
same,growth,M14 melanoma; 5 µM,19.5% (inactive)
same,growth,M14 melanoma; 10 µM,24.9% (inactive) and 24.5% (inactive)
same,growth,HCT-15 colon; 0.01 µM,87.3% (inactive)
same,growth,HCT-15 colon; 2.5 µM,13.2% (inactive)
same,growth,HCT-15 colon; 5 µM,12.4% (inactive)
same,growth,HCT-15 colon; 10 µM,-26.2% (active) and 11.5% (inactive)
same,growth,HT29 colon; 0.01 µM,3.27% (active)
same,growth,HT29 colon; 2.5 µM,-29.4% (active)
same,growth,HT29 colon; 5 µM,-21.4% (active)
same,growth,HT29 colon; 10 µM,-21.5% (active) and -18.2% (active)
same,growth,SNB-75 CNS; 0.01 µM,-1.17% (active)
same,growth,SNB-75 CNS; 2.5 µM,-28% (active)
same,growth,SNB-75 CNS; 5 µM,-16.7% (active)
same,growth,SNB-75 CNS; 10 µM,-38.5% (active) and -19.3% (active)
same,growth,SNB-19 CNS; 0.01 µM,30% (inactive)
same,growth,SNB-19 CNS; 2.5 µM,25.9% (inactive)
same,growth,SNB-19 CNS; 5 µM,30.1% (inactive)
same,growth,SNB-19 CNS; 10 µM,31.4% (inactive) and 35.6% (inactive)
same,growth,U251 CNS; 0.01 µM,27.9% (inactive)
same,growth,U251 CNS; 2.5 µM,12.3% (inactive)
same,growth,U251 CNS; 5 µM,13.9% (inactive)
same,growth,U251 CNS; 10 µM,10.6% (inactive) and 15.9% (inactive)
same,growth,PC-3 prostate; 0.01 µM,25% (inactive)
same,growth,PC-3 prostate; 2.5 µM,26.2% (inactive)
same,growth,PC-3 prostate; 5 µM,34.7% (inactive)
same,growth,PC-3 prostate; 10 µM,-45.5% (active) and 37.3% (inactive)
same,growth,SK-MEL-5 melanoma; 0.01 µM,18% (inactive)
same,growth,SK-MEL-5 melanoma; 2.5 µM,4.29% (active)
same,growth,SK-MEL-5 melanoma; 5 µM,17.5% (inactive)
same,growth,SK-MEL-5 melanoma; 10 µM,34.6% (inactive) and 13% (inactive)
same,growth,UACC-62 melanoma; 0.01 µM,24.9% (inactive)
same,growth,UACC-62 melanoma; 2.5 µM,34.2% (inactive)
same,growth,UACC-62 melanoma; 5 µM,40.3% (inactive)
same,growth,UACC-62 melanoma; 10 µM,41.8% (inactive) and 42.9% (inactive)
same,growth,LOX IMVI melanoma; 0.01 µM,35.4% (inactive)
same,growth,LOX IMVI melanoma; 2.5 µM,9.12% (active)
same,growth,LOX IMVI melanoma; 5 µM,42.1% (inactive)
same,growth,LOX IMVI melanoma; 10 µM,35.1% (inactive) and 42.3% (inactive)
same,growth,SK-MEL-28 melanoma; 2.5 µM,71.3% (inactive)
same,growth,SK-MEL-28 melanoma; 5 µM,76.6% (inactive)
same,growth,SK-MEL-28 melanoma; 10 µM,75.7% (inactive)
